Target: Metabotropic glutamate receptor 3 (Rattus norvegicus) (UniProt P31422)
Test: PubChem AID 623888
Conditions: HEK/GIRK rat mGlu3, thallium flux fluorescence, Schild, at 30 µM; % glutamate max: glutamate max response with compound, stronger effect = lower value; glutamate response, % max: at 100 µM (top of the series), compound 30 µM

Sequence of Metabotropic glutamate receptor 3 (Rattus norvegicus) (P31422 whole entry, looked up): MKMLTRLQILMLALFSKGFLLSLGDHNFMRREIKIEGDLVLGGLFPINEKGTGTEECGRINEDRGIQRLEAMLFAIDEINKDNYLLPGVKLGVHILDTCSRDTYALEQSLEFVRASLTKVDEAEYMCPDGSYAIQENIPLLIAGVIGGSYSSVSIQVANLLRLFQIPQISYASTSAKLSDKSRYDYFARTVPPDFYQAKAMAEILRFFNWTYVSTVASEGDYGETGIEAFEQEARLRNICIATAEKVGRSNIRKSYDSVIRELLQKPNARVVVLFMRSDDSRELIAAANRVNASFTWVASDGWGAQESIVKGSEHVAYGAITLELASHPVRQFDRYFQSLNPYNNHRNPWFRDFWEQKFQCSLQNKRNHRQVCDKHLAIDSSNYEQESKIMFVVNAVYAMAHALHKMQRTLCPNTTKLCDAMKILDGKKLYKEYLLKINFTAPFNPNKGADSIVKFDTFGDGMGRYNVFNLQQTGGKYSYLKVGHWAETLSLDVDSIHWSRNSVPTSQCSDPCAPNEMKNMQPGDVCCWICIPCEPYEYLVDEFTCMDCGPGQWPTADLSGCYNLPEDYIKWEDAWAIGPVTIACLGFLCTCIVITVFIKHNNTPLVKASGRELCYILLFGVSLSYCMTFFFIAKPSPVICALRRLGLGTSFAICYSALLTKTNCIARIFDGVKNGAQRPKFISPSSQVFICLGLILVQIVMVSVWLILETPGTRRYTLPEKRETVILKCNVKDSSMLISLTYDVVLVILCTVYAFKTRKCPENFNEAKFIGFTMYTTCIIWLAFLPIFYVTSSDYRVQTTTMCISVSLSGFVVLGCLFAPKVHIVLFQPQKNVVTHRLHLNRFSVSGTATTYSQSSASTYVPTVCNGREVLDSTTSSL

Molecule `COc1ccc(C#Cc2ccc(C(=O)N3CCC[C@@H](CO)C3)cc2)cc1` has a % glutamate max of 1.37% and a glutamate response, % max of 2.62.

— PubChem BioAssay AID623888 (Vanderbilt Specialized Chemistry Center, 2012)
